The text below walks through data of ChEMBL document CHEMBL3433997, “St. Jude Leishmania screening dataset” (2016).

In general, inhibition refers to the drop in the measured response relative to a control, in per cent.

The target of this assay is Glucose transporter (Leishmania mexicana) (UniProt O61059). Kind of assay: ST_JUDE_LEISH: Cytotoxicity at 2uM final concentration against transgenic Leishmania Mexicana promastigotes LmGT2 that are glucose transport deficient and complemented with the L. Mexicana glucose transporter 2. Activity is measured by DNA content using SYBR green in vitro. The assay is classed as functional.
On to `COC(=O)c1ccc(OCC(C)NCC(O)c2cccc(C(F)(F)F)c2)cc1` (stereo not given), for which the inhibition was found to be 8.64%.

As for `O=C(Nc1cccc(-c2nn3ncccc3c2-c2ccnc(Nc3cccnc3)n2)c1)c1c(F)cccc1F`, the inhibition is 2.21%.

For `CCCNCc1ccc(-c2ccc(CN(Cc3ccc4c(c3)OCO4)C(=O)Cc3cccnc3)cc2)nc1`, the inhibition came to 10.2%.

On to `CC(C)Cn1c(Sc2ccc(C#N)c([N+](=O)[O-])c2)nnc1-c1ccccc1Cl`, for which the inhibition is -0.31%.

Consider `O=C(Nc1ccc(Cn2ncc(N3CCNCC3)c(Cl)c2=O)cc1)Nc1ccc(-c2ccccc2)cc1`, for which the inhibition was -0.78%.

For `CN(C)C(=O)O[C@@H]1CN[C@H](C#Cc2cc3ncnc(Nc4ccc5c(cnn5Cc5cccc(F)c5)c4)c3s2)C1`, the inhibition turned out to be 10.1%.

Regarding `Clc1ccc2c(NN=Cc3ccco3)ccnc2c1`, the inhibition stood at 0.47%.

With `OC(CNCCc1ccccc1)Cn1c2ccc(Cl)cc2c2cc(Cl)ccc21` (stereo not given), the inhibition was -2.27%.

Turning to `Cc1cc(C=C(P(=O)(OC(C)C)OC(C)C)P(=O)(OC(C)C)OC(C)C)c2ccccc2c1O`, the inhibition came out at 1.63%.

As to `Nc1nccc2ccc(-c3ccc4nccn4c3)cc12`, the inhibition turned out to be 4.92%.

`Oc1ccc(Br)cc1C(O)CNCc1ccccc1OCc1ccccc1` (stereo not given): the inhibition is 2.87%.

For `O=c1cc(NCCCNCc2cn(S(=O)(=O)c3ccccc3)c3ccccc23)[nH]c2ccccc12`, the inhibition was -0.88%.

Consider `O=C(C=Cc1ccc(Cl)c(Cl)c1)NC1CCN(CCc2ccccc2)CC1`, for which the inhibition is -4.41%.

Consider `CC(C)N(Cc1ccccc1)C(=O)CN1C(=O)COc2ccc(S(=O)(=O)N3CCCCCC3)cc21`, for which the inhibition came out at 10.5%.

Turning to `COc1cc2ncnc(Nc3ccc(OCc4ccccc4)c(OCc4ccccc4)c3)c2cc1OC`, the inhibition amounted to 2.69%.

For `CN(C(=O)c1ccccc1)C1c2cc(C#N)ccc2OC(C)(C)C1O` (stereo not given), the inhibition came to 0.38%.

For the compound `Cc1cnc(NCC2CCCCC2)nc1N[C@@H](CC(C)C)C(=O)Nc1ccccc1`, the inhibition worked out at 0.65%.

With `CNC(=O)Cc1ccc(C(=O)Nc2cccc(-c3ccc(-c4nc5cccc(C)c5[nH]4)s3)c2)cc1`, the inhibition came to 1.79%.

Turning to `CN1CCN(c2cc(NC(=O)c3ccc(-c4ccc(C#N)cc4)cc3)ccc2Cl)CC1`, the inhibition is 0.17%.

With `CCOc1ccc2c(=NN=Cc3cccc(F)c3)cc(C)[nH]c2c1`, the inhibition is 2.7%.

On to `CCCc1ccc(S(=O)(=O)NC2CCN(c3ccnc(Nc4ccc(F)cc4)n3)C2)cc1` (stereo not given), for which the inhibition came to 1.48%.

Regarding `COc1ccc2nccc(N3CCC(NCCNCc4ccc5c(n4)NC(=O)CO5)C3)c2n1` (stereo not given), the inhibition was determined as 1.15%.

As for `CC(C)C[C@H](NC(=O)c1ccc(OCCN2CCOCC2)cc1)C(=O)NC(/C=N/N1CCCC1=O)C(C)C` (stereo not given in full), the inhibition stood at 2.49%.

For `CNc1ccc(CNCc2cccc(-c3ccc(-c4nc5cccc(C)c5[nH]4)s3)c2)cc1`, the inhibition was 6.79%.

For the compound `CC(=O)Nc1cccc(-c2cnc(N)c3cc(-c4ccc5c(c4)OCO5)ccc23)c1`, the inhibition was determined as 5.76%.

In the case of `COc1nc2c(N3CCN(CCNCc4ccc5c(n4)NC(=O)CS5)CC3)ccnc2cc1F`, the inhibition is 0.49%.

For `O=C1CCCN1CCCNCc1ccc(-c2ccc(-c3nc4cc(C(F)(F)F)ccc4[nH]3)cc2)cc1`, the inhibition turned out to be 2.6%.

As for `FC(F)(F)c1ccc2[nH]c(-c3ccc(-c4ccc(CNCC5CCCO5)cc4)cc3)nc2c1` (stereo not given), the inhibition came out at 1.84%.

In the case of `O=C(Nc1ccc(-c2csc(-c3nc4ccccc4[nH]3)c2)cc1)Nc1ccc(F)c(F)c1F`, the inhibition is 2.02%.

On to `CCC[C@@H]([C@@H](Cc1ccc(C)s1)C(=O)N[C@@H](CNC(C)=O)C(=O)Nc1nccs1)N(O)C=O`, for which the inhibition stood at 8.72%.

Regarding `O=C(Nc1ccc(-c2cccc(-c3nc4ccccc4[nH]3)c2)cc1)Nc1ccc2c(c1)OCO2`, the inhibition was determined as 0.58%.

With `O=C(NC1CCC(N2CCC(O)(c3ccc(F)cc3)CC2)CC1)c1cc2ccccc2[nH]1` (stereo not given), the inhibition was -0.31%.

`COc1ccc2nccc(N3CCC(CCNCc4ccc5c(n4)NC(=O)CO5)CC3)c2n1`: the inhibition stood at 1.8%.

On to `CCn1c(Sc2ccc(C#N)c([N+](=O)[O-])c2)nnc1-c1cc(OC)cc(OC)c1`, for which the inhibition was -0.03%.

With `OCCN1CCN(Cc2cccc(-c3ccc(-c4nc5cc(C(F)(F)F)ccc5[nH]4)s3)c2)CC1`, the inhibition worked out at 0.82%.

`CCC(=O)Nc1cc(=O)[nH]c2nc(-c3ccc(Cl)cc3)nn12`: the inhibition was -2.81%.

In the case of `CN1CCC(N2CCN(Cc3ccc(-c4ccc(-c5nc6ccccc6[nH]5)s4)cc3)CC2)CC1`, the inhibition was determined as 5.9%.

Take `COc1cc2nc(N3CCN(C(=O)c4ccco4)CC3)nc(NCc3ccccc3)c2cc1OC`: the inhibition stood at 11.1%.

Consider `CC(C)c1ccc(N2CCN(CCCCNC(=O)c3ccc(NC(=O)c4cc(Cl)cc(Cl)c4)cc3)CC2)cc1`, for which the inhibition is 1.9%.

Turning to `O=C(NC1CCN(CCCc2ccccc2)CC1)c1ccc(-c2cccc(C(F)(F)F)c2)s1`, the inhibition stood at 3.77%.
